Results: PubChem BioAssay (EPA / NIEHS)
Active and inactive are the calls of the source. How the source made its calls: active means hit-call score of the fitted dose curve at least 0.9, where 1 is the maximum; inactive means score below 0.9.

experiment: ATG_CRE_CIS: Attagene CIS-FACTORIAL HepG2 Assay for human cAMP Responsive Element (CRE) binding protein 3 (AID 2282926); details: HepG2 CRE cis-reporter, Attagene multiplexed mRNA; actives raise or lower the signal
In short: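 Endogenous transcription factor activity read via CRE-regulated reporter transcripts in transfected HepG2 cells. After 24 h exposure, RNA was reverse-transcribed, amplified, fluorescently labelled and sized by capillary electrophoresis; gain or loss fitted against DMSO.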

| SMILES | outcome | AC50 |
| --- | --- | --- |
| Nc1c(Oc2ccccc2)cc(O)c2c1C(=O)c1ccccc1C2=O | inactive | – |
| Clc1cc(C(Cl)(Cl)Cl)cnc1Cl | inactive | – |
| CCOC(=O)c1ccccc1S(=O)(=O)NC(=O)Nc1nc(Cl)cc(OC)n1 | inactive | – |
| CN(N=O)C(N)=O | inactive | – |
| CC(C)=CC1C(C(=O)OCc2cccc(Oc3ccccc3)c2)C1(C)C (centres undefined) | inactive | – |
| CC(C)CP(=S)(S)CC(C)C | inactive | – |
| C=CCN=C=S | inactive | – |
| O=C(Nc1ccc(Br)cc1)c1cc(Br)cc(Br)c1O | inactive | – |
| CC(C)C(C)(N)C#N (centres undefined) | inactive | – |
| CCOP(=S)(OCC)Oc1ccc(Cl)cc1Cl | inactive | – |
| O=NN1CCCCCCC1 | inactive | – |
| CCCCCCCCCCBr | inactive | – |
| CS(=O)(=O)c1ccc(C(=O)C2C(=O)CCCC2=O)c(Cl)c1COCC(F)(F)F | inactive | – |
| c1ccc2sc(SNC3CCCCC3)nc2c1 | inactive | – |
| CCCCCCCCCCCCN(C)C | inactive | – |
| O=c1[nH]c(=O)n(Cl)c(=O)n1Cl | inactive | – |
| Nc1cccnc1 | inactive | – |
| CC(c1ccccc1)(c1ccc(O)cc1)c1ccc(O)cc1 | inactive | – |
| Cl[C@H]1OCCO[C@@H]1Cl | inactive | – |
| OC(Cc1ccccc1Cl)(Cn1[nH]cnc1=S)C1(Cl)CC1 (centres undefined) | inactive | – |

| SMILES | outcome | AC50 |
| --- | --- | --- |
| CC1(C)[C@H](C(=O)O[C@H](C#N)c2cccc(Oc3ccccc3)c2)[C@@H]1/C=C(\Cl)C(F)(F)F | inactive | – |
| ClCCCCl | inactive | – |
| CCCCS(=O)(=O)Cl | inactive | – |
| Cc1ccccc1OP(=O)(Oc1ccccc1C)Oc1ccccc1C | inactive | – |
| O=C(NC(=O)c1c(F)cccc1F)Nc1cc(Cl)c(F)c(Cl)c1F | inactive | – |
| COc1ccc([N+](=O)[O-])cc1O | inactive | – |
| COC(=O)c1cc(Oc2ccc(Cl)cc2Cl)ccc1[N+](=O)[O-] | inactive | – |
| O=NN1CCOCC1 | inactive | – |
| C=CC(Cl)CCl (centres undefined) | inactive | – |
| CCOC(=O)OC1=C(c2cc(C)ccc2C)C(=O)NC12CCC(OC)CC2 (centres undefined) | inactive | – |
| CCCSP(=S)(OCC)Oc1ccc(SC)cc1 (centres undefined) | inactive | – |
| ClCc1ccccc1CCl | – | 9.56 µM (active) |
| O=C(O)COc1ccc(Cl)cc1 | inactive | – |
| C1CCC(C2CCCCC2)CC1 | inactive | – |
| Nc1ccc(-c2ccccc2)cc1 | inactive | – |
| O=S(=O)(Oc1ccc(Cl)cc1)c1ccc(Cl)cc1 | inactive | – |
| NC(=O)c1ccc(N)nc1 | inactive | – |
| O=C=Nc1ccc(Cl)cc1 | inactive | – |
| CN(CCCC(O)c1cccnc1)N=O (centres undefined) | inactive | – |
